Test in all cases: qHTS profiling for inhibitors of Plasmodium falciparum proliferation (AID 504749); further: nearly all actives have a fitted effect of over 60% in size
What all share (settings): P. falciparum in erythrocytes, SYBR Green DNA, 72 h; series mostly up to 12.8 µM
(In general: Quantitative high-throughput screening tests each substance at several concentrations.)

One test concerns 3D7. The method in brief: (§1)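 Infected RBCs, 0.3% parasitemia/2.5% Hct final; cpd 72 h, 37 C, 5% CO2; lysis buffer with saponin/triton/SYBR Green I, o/n RT dark; FI 485/535; norm. to artemisinin (0.29 uM) and DMSO.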
In the next test the test system is AS120. The method in brief: as §1
The subject of a further test is CP192. Put shortly:
as §1

The next test has as its system CP217. Put shortly:
as §1

Another test relates to CP250. Put shortly: as §1
The test system of another test is CP252. The method in brief: as §1
The subject of the next test is CP268. Put shortly:
as §1

In another test the test system is CP269. Put shortly:
as §1

In the next test the test system is CP297. Put shortly:
as §1

In a further test the test system is CP305. The method in brief:
as §1

A further test concerns CP315. The method in brief: as §1
The subject of the next test is DFO2036. Put shortly: as §1
The test system of another test is DIV14. Put shortly:
as §1

In a further test the test system is ECU. The method in brief: as §1
The next test relates to HB3. The method in brief:
as §1

For a further test, the system named is N140. The method in brief:
as §1

A further test concerns PC15. Put shortly: as §1
The test system of a further test is PC49. Put shortly: as §1
A further test has as its system TAB113. The method in brief:
as §1

The subject of a further test is CP329. Put shortly:
as §1

Inconclusive results are not listed. Calls of active or inactive are those of the source. The call rests on the fitted dose curve; in most records, active means well fitted inhibition curve with a large enough effect; inconclusive means small, poorly fitted or top-dose-only effect; inactive means flat fitted curve, though single readings scatter. Bridge positions count the residues as written; N and C are the ends. Square brackets hold non-standard residues; d marks the D form. Peptide text beside a SMILES is read from it. * marks the point of attachment. Ileψ(thiazoline)Cys = CC[C@H](C)[C@H](N)C1=N[C@H](C(=O)*)CS1; d(aIle) = CC[C@H](C)[C@@H](N)C(=O)O; dOrn = NCCC[C@@H](N)C(=O)O
Potency means the concentration at half of the fitted maximal effect.

Consider `CO[C@@H]1C[C@H](O[C@H]2[C@@H](C)[C@H](O[C@@H]3O[C@@H](C)C[C@@H](N(C)C)[C@@H]3OC(C)=O)[C@H](C)C[C@]3(CO3)C(=O)[C@H](C)[C@H](OC(C)=O)[C@H](C)[C@H](C)OC(=O)[C@@H]2C)O[C@H](C)[C@@H]1OC(C)=O`, for which the Potency entry in the test on 3D7, with AS120, in the test with CP192, in the test on CP217, in the test with CP250 and in the test on CP252 was “inactive” in each case. Further, the Potency entry in the test on CP268, in the test with CP269, in the test on CP297, in the test with CP305, in the test with CP315 and with DFO2036 was “inactive” throughout. For the same molecule, the Potency entry in the test on DIV14, in the test on ECU, in the test on HB3, in the test with N140, in the test on PC15 and in the test with PC49 was “inactive” each time. For the same molecule, the Potency entry in the test on TAB113 was “inactive”.
With `C[C@H](O)Cn1cnc2c1c(=O)n(C)c(=O)n2C`, the Potency entry in the test on 3D7, in the test on AS120, with CP192, in the test with CP217, with CP250 and in the test with CP252 was “inactive” each time. The Potency entry in the test on CP268, with CP269, in the test with CP297, with CP305, with CP315 and in the test with CP329 was “inactive” each time. Besides, the Potency entry in the test on DFO2036, with DIV14, with ECU, in the test with HB3, in the test on N140 and in the test on PC15 was “inactive” in each case. In addition, the Potency result in the test on PC49 and with TAB113 was “inactive” in each case.
Regarding `C[C@@H]1C[C@H]2[C@@H]3C[C@H](F)C4=CC(=O)C=C[C@@]4(C)[C@]3(F)[C@H](O)C[C@]2(C)[C@@]1(O)C(=O)CO`, the Potency result with 3D7, in the test on AS120, with CP192, with CP217, in the test with CP250 and in the test on CP252 was “inactive” throughout. In addition, the Potency entry in the test on CP268, with CP269, in the test with CP297, in the test with CP305, with CP315 and in the test with CP329 was “inactive” in each case. The Potency result in the test with DFO2036, in the test on DIV14, with ECU, in the test on HB3, with N140 and in the test with PC15 was “inactive” throughout. Besides, the Potency result in the test with PC49 and with TAB113 was “inactive” in each case.
Turning to `COc1ccccc1OC[C@H](O)CO`, the Potency entry in the test with 3D7, with AS120, with CP192, with CP217, in the test with CP250 and in the test with CP252 was “inactive” each time. The Potency entry with CP268, in the test on CP269, with CP297, in the test on CP305, in the test on CP315 and in the test on CP329 was “inactive” in each case. The Potency result in the test on DFO2036, in the test on DIV14, with ECU, with HB3, in the test on N140 and in the test with PC15 was “inactive” each time. Further, the Potency result in the test on PC49 and with TAB113 was “inactive” throughout.
Take `Cc1ccc2c(c1)c1c3n2CCN[C@H]3CCC1`: the Potency result in the test on 3D7, in the test with AS120, with CP192, in the test with CP217, in the test with CP250 and with CP252 was “inactive” in each case. Also, the Potency result in the test with CP268, in the test with CP269, in the test with CP305, in the test with CP315, in the test with CP329 and in the test on DFO2036 was “inactive” each time. In addition, the Potency result in the test with HB3, with N140, with PC49 and in the test with TAB113 was “inactive” throughout. Besides, the Potency in the test on DIV14 is 6.01 µM (active).
As for `CC(C)(C)NC[C@@H](O)COc1ccccc1C1CCCC1`, the Potency was 3.98 µM (active) in the test on AS120; 6.42 µM (active) in the test with CP192; 3.16 µM (active) with CP217; 3.16 µM (active) in the test with CP252; 5.73 µM (active) in the test with CP269; 7.21 µM (active) in the test on CP297. Further, the Potency with DIV14 was 2.03 µM (active); with ECU it was 3.55 µM (active); in the test on HB3, 3.16 µM (active); with N140 it was 3.16 µM (active); in the test with PC15, 2.51 µM (active); in the test on PC49 it was 2.24 µM (active). Further, in the test on TAB113, the Potency was 3.98 µM (active).
Take `CCN[C@@H]1C[C@H](N)[C@H](O[C@H]2OC(CN)=CC[C@H]2N)[C@@H](O)[C@H]1O[C@H]1OC[C@@](C)(O)[C@@H](NC)[C@@H]1O`: the Potency result in the test on 3D7, with AS120, with CP192, in the test with CP217, in the test with CP250 and in the test on CP252 was “inactive” in each case. The Potency entry with CP268, in the test on CP269, with CP297, in the test with CP305, with CP315 and with CP329 was “inactive” throughout. Moreover, the Potency entry with DFO2036, in the test on DIV14, in the test with ECU, with HB3, with N140 and with PC15 was “inactive” throughout. Besides, the Potency entry in the test with PC49 and in the test with TAB113 was “inactive” each time.
In the case of `O=C(N/N=C\c1ccc([N+](=O)[O-])o1)c1ccc(O)cc1`, the Potency in the test with 3D7 was 1.58 µM (active); in the test with AS120 it was 2.82 µM (active); in the test on CP217, 3.55 µM (active); in the test on CP250 it was 3.16 µM (active); with CP252, 3.16 µM (active); in the test on CP268, 5.73 µM (active). Further, the Potency with CP269 is 4.55 µM (active); in the test with CP297, 3.22 µM (active); with CP305, 2.56 µM (active); in the test with CP315, 5.73 µM (active); with CP329, 5.73 µM (active); in the test on DFO2036, 2.82 µM (active). Also, the Potency in the test with DIV14 was 3.22 µM (active); with ECU, 1.78 µM (active); with HB3, 3.55 µM (active); in the test on N140, 3.16 µM (active); with PC15 it was 2.82 µM (active); in the test with PC49, 2.24 µM (active). Besides, the Potency with TAB113 is 3.16 µM (active).
With `CC[C@H](C)[C@H](N)C1=N[C@H](C(=O)N[C@@H](CC(C)C)C(=O)N[C@@H](CCC(=O)O)C(=O)N[C@@H](C(=O)N[C@H]2CCCCNC(=O)[C@@H](CC(N)=O)NC(=O)[C@@H](CC(=O)O)NC(=O)[C@@H](Cc3cnc[nH]3)NC(=O)[C@@H](Cc3ccccc3)NC(=O)[C@@H]([C@@H](C)CC)NC(=O)[C@@H](CCCN)NC2=O)[C@@H](C)CC)CS1` ({Ileψ(thiazoline)Cys}-LE[d(aIle)]K[dOrn][d(aIle)][dF][dH][dD][dN]; lactam 4-C), the Potency entry in the test with 3D7, with AS120, with CP192, with CP217, in the test on CP250 and in the test on CP252 was “inactive” each time. The Potency result with CP268, with CP269, in the test on CP297, in the test on CP305, with CP315 and with CP329 was “inactive” each time. In addition, the Potency result in the test with DFO2036, with DIV14, in the test on ECU, with HB3, with N140 and in the test with PC15 was “inactive” each time. Also, the Potency entry in the test on PC49 and in the test with TAB113 was “inactive” throughout.
As to `C[C@@H]1O[C@H](O[C@@H]2\C=C/C=C\C=C/C=C\C[C@H](C)OC(=O)/C=C\[C@H]3O[C@@H]3C[C@H](O)C[C@]3(O)C[C@@H](O)[C@@H](C(=O)O)[C@H](C2)O3)[C@@H](O)[C@H](N)[C@@H]1O` (stereo in doubt), the Potency result in the test on 3D7, in the test with AS120, in the test on CP192, in the test on CP217, in the test on CP250 and in the test on CP252 was “inactive” in each case. The Potency result with CP269, in the test on CP297, with CP305, in the test on CP315, with CP329 and in the test on DFO2036 was “inactive” throughout. The Potency entry in the test with DIV14, in the test on ECU, in the test on HB3, in the test with N140, in the test on PC15 and in the test with PC49 was “inactive” each time. For the same molecule, the Potency result with TAB113 was “inactive”.
Turning to `c1ccc2c(c1)CCC[C@@H]2C1=NCCN1`, the Potency entry with 3D7, in the test with AS120, in the test on CP192, with CP217, in the test with CP250 and in the test on CP252 was “inactive” throughout. Further, the Potency entry in the test with CP268, in the test with CP269, with CP297, in the test with CP305, in the test on CP315 and with CP329 was “inactive” each time. Besides, the Potency result with DFO2036, in the test with DIV14, with ECU, in the test with HB3, in the test with N140 and in the test on PC15 was “inactive” throughout. The Potency entry with PC49 and with TAB113 was “inactive” each time.
